Assay outcomes (PubChem BioAssay)
E coli Lon inh: inhibitors of E. coli Lon protease, primary screen, biochemical, fluorescence polarization; P0A9M0; 0.42% of 360,000 active; inhibition, % at 7.94 µM; AID 602123, 2011; purified E. coli Lon protease; in the data active = inhibition above about 13%, passing the limit was not always enough;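 also: 0% = enzyme with probe and DMSO and 100% = no enzyme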
Target sequence (P0A9M0 whole entry, looked up): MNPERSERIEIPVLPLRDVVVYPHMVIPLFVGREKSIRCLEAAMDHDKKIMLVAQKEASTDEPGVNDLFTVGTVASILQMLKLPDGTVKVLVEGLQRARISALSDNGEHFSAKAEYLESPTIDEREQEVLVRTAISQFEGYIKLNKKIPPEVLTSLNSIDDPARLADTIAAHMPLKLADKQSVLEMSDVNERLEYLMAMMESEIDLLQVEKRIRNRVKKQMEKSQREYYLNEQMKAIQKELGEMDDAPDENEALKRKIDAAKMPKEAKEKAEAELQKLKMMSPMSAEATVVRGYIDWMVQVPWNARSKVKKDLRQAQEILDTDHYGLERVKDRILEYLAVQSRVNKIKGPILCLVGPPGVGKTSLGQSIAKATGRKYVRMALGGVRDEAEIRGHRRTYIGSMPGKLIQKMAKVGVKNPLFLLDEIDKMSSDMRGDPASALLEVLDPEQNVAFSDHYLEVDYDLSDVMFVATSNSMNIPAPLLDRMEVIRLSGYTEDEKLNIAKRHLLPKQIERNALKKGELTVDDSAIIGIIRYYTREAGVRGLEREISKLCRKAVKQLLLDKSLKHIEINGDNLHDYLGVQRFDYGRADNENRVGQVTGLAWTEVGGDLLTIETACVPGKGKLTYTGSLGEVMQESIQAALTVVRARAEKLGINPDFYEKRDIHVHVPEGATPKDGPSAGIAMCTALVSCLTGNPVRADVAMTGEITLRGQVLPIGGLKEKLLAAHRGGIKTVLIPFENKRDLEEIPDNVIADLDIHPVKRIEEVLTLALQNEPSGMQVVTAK
Keap1 Nrf2 FP: Keap1-Nrf2 protein-protein interaction inhibitors, primary screen, biochemical, fluorescence polarization, single point; Kelch-like ECH-associated protein 1 (Homo sapiens), Q14145; Keap1 Kelch-Nrf2 peptide fluorescence polarization, 1536-well; inhibition, % at 9.4 µM; 0.15% of 340,000 active; AID 504523, 2011; in the data active = inhibition above about 12%; inconclusive = no clear call, values can overlap the other calls; inactive = below about 7.3%;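 also: human Keap1 Kelch domain with fluorescein labeled Nrf2 9mer peptide probe; 0% = neutral control wells and 100% = peptide positive control; higher means more block of Keap1 binding to Nrf2 peptide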
GLD-1 TGE inh: GLD-1/TGE RNA complex disruptors, primary screen, biochemical, fluorescence polarization. AID 2280, 2010. inhibition, % at 5.96 µM. purified GLD-1 + fluorescein TGE RNA. 0.44% of 320,000 active;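 active = percent inhibition above a per-plate cutoff, the plate mean of test compounds plus 3 SD, cut at about 30% in these data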;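 also: 0% = DMSO wells with GLD-1 and probe and 100% = wells lacking GLD-1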
C-LANA FP: inhibitors of KSHV C-LANA binding to DNA, primary screen, biochemical, fluorescence polarization, FAM-LBS DNA, MBP-C-LANA, single point. Kaposi's sarcoma herpesvirus LANA C-terminal domain (residues 932-1162) DNA binding. inhibition, % at 9 µM. 0.078% of 340,000 active. AID 504423, 2011;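 active = highest replicate inhibition at or above 60% at 9 µM, even if other replicates fall short; inactive = all replicates below 60% inhibition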;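 also: 0% = neutral control wells and 100% = 4 µM acridine orange control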
BCLXL inh: inhibitors of human Bcl-xL, primary screen, biochemical, fluorescence polarization, HTS | Bcl-2-like protein 1 (Homo sapiens), Q07817 | GST-Bcl-xL / FITC-Bim BH3 peptide fluorescence polarization | 0.7% of 320,000 active | inhibition, % at 10.9 µM;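 active = inhibition above the mean of all tested compounds plus 3 SD, cutoff set per campaign, cut at about 30% in these data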;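 also: 0% = DMSO wells and 100% = unlabeled Bim-BH3 peptide competitor; inhibitors lower millipolarization by displacing the labeled peptide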
MEX-5 binding: MEX-5 zinc finger RNA-binding disruptors – biochemical, C. elegans, fluorescence polarization, MLPCN library, primary screen | AID 1832, 2009 | activity score (negative = inhibition of binding), % at 10 µM | 0.38% of 300,000 active | MEX-5/FITC-TCR2 RNA binding; hits give low values;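 active = inhibition past about -25% in most replicates, and total fluorescence under double the plate's negative control median, limit read from the data; inconclusive = replicates evenly split on the limit, or fluorescence at least double controls; inactive = too little inhibition in most replicates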;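 also: 0% = DMSO and -100% = 5 µM competing unlabeled TCR2 RNA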
GLD-1 TGE cf: GLD-1/TGE RNA binding inhibitors, retest, confirmation, biochemical, fluorescence polarization, triplicate | shares compounds with GLD-1 TGE inh | GLD-1/FL-TGE RNA fluorescence polarization | inhibition, % at 5.96 µM | 10% of 550 active;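 active = average inhibition across triplicates above the hit cutoff set in the primary screen, cut at about 32% in these data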;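 also: 0% = GLD-1 with RNA probe and DMSO and 100% = wells lacking GLD-1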
eLon confirm: E. coli Lon protease inhibitor retest, confirmation, biochemical, fluorescence polarization | shares compounds with E coli Lon inh | purified E. coli Lon | inhibition, % at 7.94 µM | 31% of 1,400 active | AID 602230, 2012; in the data active = inhibition above about 16%;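 also: 0% = enzyme with probe and DMSO and 100% = no enzyme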
* marks the source's active call; other numbers are inactive results; ? = inconclusive; . = no result shown; + = active, no number. An excerpt weighted towards active compounds, which were near 1.2% of everything screened.

SMILES | E coli Lon inh | Keap1 Nrf2 FP | GLD-1 TGE inh | C-LANA FP | BCLXL inh | MEX-5 binding | GLD-1 TGE cf | eLon confirm
Cc1csc(CNC(=O)C2CCC(=O)N(CCc3cccc(F)c3)C2)n1 (stereo not given) | -1 | 0 | -6 | 0 | 2 | 2 | . | .
CCOC(=O)CSc1nnc(Cc2cc(=O)[nH]c(=O)[nH]2)n1-c1ccc(Cl)cc1 | 15* | 5 | 38* | 16 | 21 | -10 | 7 | 12
CN(C)CCCN1C(=O)c2cccc3c([N+](=O)[O-])ccc(c23)C1=O | 131* | 8 | 48* | 12 | 76* | . | 22 | 43*
COc1cc(O)cc2cc3c(c(O)c12)C(=O)CC(C)(O)O3 (stereo not given) | 18* | 1 | 34* | 16 | 38* | . | 49* | 24*
O=c1oc2cc(O)ccc2cc1S(=O)(=O)c1ccccc1 | 19* | -2 | 40* | 1 | 27 | 0 | 12 | 43*
O=C(c1cc(-c2ccccn2)nc2ccc(Cl)cc12)N1CCN(CCc2ccccc2)CC1 | 2 | 3 | 4 | 2 | 11 | -4 | . | .
COc1ccccc1C(=O)NCCC(=O)Nc1ccc(S(=O)(=O)N2CCC(C)CC2)cc1 | -2 | -1 | 3 | 0 | -5 | . | . | .
O=C(CN1C(=O)C2CC=C(Cl)CC2C1=O)NCc1ccccc1 (stereo not given) | 34* | -3 | 42* | 7 | 41* | -27* | 33* | 38*
COc1cc(OC)cc(C(=O)NCc2ccc3c(c2)cc(C)n3C)c1 | 46* | 1 | 52* | 0 | 30* | 1 | 7 | 6
Cc1cc2cc(CNC(=O)c3ccco3)ccc2n1C | 14* | -6 | 34* | 3 | 38* | 0 | 3 | 14
O=C1c2ccccc2C(=O)c2c(O)c(O)cc(O)c21 | + | 7 | 70* | 11 | . | . | 43* | +
Nc1ccc(-c2nc3ccc(N)cc3[nH]2)cc1 | 3 | 0 | 8 | 0 | 3 | -2 | . | .
CCOC(=O)NC(=O)C(/C=N/c1sccc1C(=O)OC)=C(\C)O | 42* | 1 | 46* | 4 | 17 | -3 | 3 | 5
O=C(NCCc1ccccc1)C(=O)c1c(-c2ccccc2)cc2ccccn12 | -5 | -2 | -1 | 1 | 2 | 1 | . | .
Cc1ccc(NC(=O)c2sc(N)nc2C)cc1 | 7 | -2 | 0 | -1 | -5 | 2 | . | .
CCCNC(=O)c1cc(C2CCCCN2S(=O)(=O)c2ccccc2)on1 (stereo not given) | -5 | . | . | . | . | . | . | .
O=C1c2cccc3cc([N+](=O)[O-])cc(c23)C(=O)N1/N=C/c1ccc(O)cc1O | 17* | -1 | 60* | -1 | 56* | 0 | 11 | 20*
CCCCN(C(=O)c1ccc([N+](=O)[O-])o1)c1c(N)n(CC(C)C)c(=O)[nH]c1=O | 40* | -6 | 37* | 2 | 34* | -28* | 65* | 29*
CC1CN(C2=Nc3cccc4cccc2c34)CC(C)O1 (stereo not given) | 28* | -2 | 47* | -5 | 38* | -19 | 36* | 14
CCCCn1c(=O)[nH]c2nc3cc(NC(C)=O)ccc3nc2c1=O | 35* | -5 | 53* | 4 | 61* | -12 | 102* | 33*
CCC(=O)N(c1nnc(SCC(=O)c2ccc[nH]2)s1)C1CC1 | -13 | -4 | 5 | -3 | . | . | . | .
Cc1cccc(NC(=S)N=Nc2c(O)n(CN3CCOCC3)c3ccccc23)c1C | 6 | -8 | 0 | -1 | 3 | 1 | . | .
COc1ccc(N2CC(C(=O)Nc3cccnc3)CC2=O)cc1 (stereo not given) | 4 | 1 | -1 | -1 | 1 | 2 | . | .
Cc1onc(-c2ccccc2Cl)c1C(=O)NCc1ccc2c(c1)cc(C)n2C | 36* | -2 | 68* | 0 | 66* | 0 | 16 | 15
c1cc2c3c(cccc3c1)C(N1CCOCC1)=N2 | 32* | -1 | 45* | 5 | 29 | -19 | 32* | 28*
SMILES | E coli Lon inh | Keap1 Nrf2 FP | GLD-1 TGE inh | C-LANA FP | BCLXL inh | MEX-5 binding | GLD-1 TGE cf | eLon confirm
O=C(Nc1cccc(S(=O)(=O)NC2=NCCC2)c1)c1cc(-c2ccco2)nc2ccccc12 | -1 | -4 | 7 | 1 | 27 | -2 | . | .
CCCCOc1cccc(C2C(C(=O)c3ccc(C)o3)=C(O)C(=O)N2c2nnc(C)s2)c1 (stereo not given) | -56 | -3 | . | 3 | . | -14 | . | .
O=C1NC(=O)/C(=C/c2ccc(-c3cc(C(=O)O)ccc3Cl)o2)S1 | -10 | 0 | 3 | 5 | 21 | -9 | . | .
O=C(O)CSc1cn(Cc2ccccc2)c2ccccc12 | 5 | -5 | 1 | 2 | 0 | 1 | . | .
COc1cc(NCCCCCCCN)c2ncccc2c1 | -5 | 2 | -7 | -12 | 4 | -4 | . | .
O=C(Nc1cccc(S(=O)(=O)N2CCCCC2)c1)C1CC(=O)N(c2ccc3c(c2)OCCO3)C1 (stereo not given) | 5 | -5 | 6 | -2 | -5 | -1 | . | .
COc1ccc(CN2CCC2(C)C(=O)Nc2cnc3ccccc3c2)c2ccccc12 (stereo not given) | -10 | . | . | . | . | . | . | .
COC(=O)c1c(C)c2c(C)cc3ccccn3c-2c1C(=O)OC | 45* | 5 | 33* | 8 | 51* | 1 | 20 | -6
CC(=O)N1CCN(C2=Nc3cccc4cccc2c34)CC1 | 18* | 0 | 43* | 8 | 37* | -21 | 38* | 23*
O=C(NCc1cccnc1)C1C2C=CC(C2)C1C(=O)Nc1cccc(C(F)(F)F)c1 (stereo not given) | -7 | . | . | . | . | . | . | .
COc1ccc(N2C(=O)c3cccc4cccc(c34)C2=O)cc1 | -8 | 0 | 1 | 6 | 2 | 0 | . | .
CCc1ccc(C(O)c2ncc(-c3ccccc3Cl)[nH]2)cc1 (stereo not given) | -4 | . | . | . | . | . | . | .
CCC(=Nc1ccc(N)cc1)C1=C(O)C(C(=O)OC)C(C)(C)CC1=O (stereo not given) | 20* | 0 | 46* | 3 | 56* | -5 | -3 | 3
CCCCNc1c(-c2cccnc2)nc2nc(C)cc(C)n12 | 8 | . | . | . | . | . | . | .
